In the library only some 0.97% were active in any assay of this set; here they are far more common.
Mtb BioA inh – M. tuberculosis BioA enzyme inhibitors, primary screen, biochemical, plate reader, single point, HTS; 7,8-diaminopelargonic acid synthase BioA (Mycobacterium tuberculosis); purified M. tuberculosis BioA enzyme; inhibition, % at 9.99 µM; 360,000 tested, 0.096% active; AID 602481, 2012; in the data active = inhibition above about 40%
FadD28 binding – inhibitors of FadD28 bisubstrate probe binding, primary screen, biochemical, fluorescence polarization, single point; AID 588549, 2011; inhibition, % at 12.5 µM; 360,000 tested, 0.22% active; in the data active = inhibition above about 8.5%, passing the limit was not always enough
UGM FP inh – M. tuberculosis UGM enzyme inhibitors, primary screen, biochemical, fluorescence polarization, single point. purified UGM, fluorescence polarization probe displacement. UDP-galactopyranose mutase (Mycobacterium tuberculosis (strain ATCC 25618 / H37Rv)), …. 320,000 tested, 0.06% active. inhibition, % at 10 µM. AID 504406, 2011; in the data active = inhibition above about 10%, passing the limit was not always enough
TcdB inh – TcdB glycohydrolase inhibitors, primary screen, biochemical, single point, plate reader; Toxin B (Clostridioides difficile), P18177; TcdB glycohydrolase enzymatic assay; inhibition, % at 9.99 µM; 350,000 tested, 0.24% active; in the data active = inhibition above about 10%
Rv3671c inh – Rv3671c serine protease inhibitors, primary screen, biochemical, fluorescence polarization, M. tuberculosis H37Rv; 320,000 tested, 0.048% active; inhibition, % at 5.96 µM; P9WHR9; AID 2606, 2010; in the data active = inhibition above about 38%;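 also: extracellular domain of Rv3671c used as enzyme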
Target sequence (P9WHR9 whole entry, looked up, the tested form may be a part): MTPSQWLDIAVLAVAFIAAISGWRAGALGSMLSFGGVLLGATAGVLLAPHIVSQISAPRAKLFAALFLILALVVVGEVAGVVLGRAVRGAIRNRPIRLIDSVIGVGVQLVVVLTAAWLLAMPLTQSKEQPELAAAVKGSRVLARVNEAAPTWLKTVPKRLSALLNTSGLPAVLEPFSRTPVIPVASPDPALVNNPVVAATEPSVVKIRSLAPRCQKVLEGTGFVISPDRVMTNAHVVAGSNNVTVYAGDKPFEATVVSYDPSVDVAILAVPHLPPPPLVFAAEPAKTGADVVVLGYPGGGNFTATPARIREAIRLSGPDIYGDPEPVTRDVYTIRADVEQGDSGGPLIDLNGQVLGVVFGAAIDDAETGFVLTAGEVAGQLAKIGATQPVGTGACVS
RecA intein inh – Mtb RecA intein splicing inhibitors, primary screen, biochemical, fluorescence, HTS. cell-free RecA intein splicing. inhibition, % (concentration not given with the values). AID 2221, 2009. 290,000 tested, 0.75% active; in the data active = inhibition above about 30%
GFP chromo cs – counter-screen: blocks GFP chromophore formation, dose response, counter-screen, biochemical, fluorescence, homogeneous; AID 434968, 2010; cell-free GFP chromophore formation; 2,100 tested, 83% active; shares compounds with RecA intein inh; EC50, µM; call rule not given here
Numbers stand for hits.

`Cc1cc(C)c(S(=O)(=O)/N=C2\C=C(Nc3ccc(C(=O)O)cc3)C(=O)c3ccccc32)c(C)c1` gave Mtb BioA inh inactive, FadD28 binding inconclusive, UGM FP inh inactive, TcdB inh inactive, Rv3671c inh inactive, RecA intein inh 96 and GFP chromo cs 0.87.
O=C(C[C@H]1C[C@@H]2c3cc(NC(=O)c4ccc5c(c4)OCO5)ccc3O[C@@H]2[C@H](CO)O1)NCc1cccc(F)c1 was read as Mtb BioA inh inactive and TcdB inh inactive.
COc1ccc(NC(=S)Nc2ccc3nsnc3c2)cc1 was read as Mtb BioA inh inactive, FadD28 binding inactive, UGM FP inh inactive, Rv3671c inh inactive, RecA intein inh 40.2 and GFP chromo cs inactive.
For O=C(CCS(=O)NCc1ccccc1)NCc1ccccc1 (stereo unspecified) the results were UGM FP inh inactive, Rv3671c inh inactive, RecA intein inh 59 and GFP chromo cs inactive.
Screening OC[C@@H]1[C@H](c2ccc(C#CC3(O)CCCC3)cc2)[C@H]2CN(Cc3cccnc3)CCCCN12 returned Mtb BioA inh inactive and TcdB inh inactive.
`COc1ccccc1N1C(=O)Cc2ccccc2C1=O` gave Mtb BioA inh inactive, FadD28 binding inactive, UGM FP inh inactive, TcdB inh inactive, Rv3671c inh inactive, RecA intein inh 31 and GFP chromo cs 11.
Cn1c(-c2ccccc2)cc(=O)c2ccccc21 was read as Mtb BioA inh inactive, FadD28 binding inactive, UGM FP inh inactive, Rv3671c inh inactive and RecA intein inh inactive.
CCCNC1=C(N(C(C)=O)c2cccc(F)c2)C(=O)c2ccccc2C1=O was read as Mtb BioA inh inactive, FadD28 binding inactive, UGM FP inh inactive, TcdB inh inactive, Rv3671c inh inactive, RecA intein inh 63.1 and GFP chromo cs 14.5.
COc1ccc(OCc2cc(C(=O)N3CCCC(OC)C3)no2)c2ccccc12 (stereo unspecified) was read as Mtb BioA inh inactive, FadD28 binding inactive, UGM FP inh inactive, TcdB inh inactive, Rv3671c inh inactive, RecA intein inh 35.2 and GFP chromo cs 30.4.
Screening CCOC(=O)c1cnc2ccc(C)cc2c1Sc1ccccc1 returned Mtb BioA inh inactive, FadD28 binding inactive, UGM FP inh inactive, Rv3671c inh inactive, RecA intein inh 62.8 and GFP chromo cs 37.7.
O=C(C/C=N\OCc1c(Cl)cccc1Cl)Oc1ccc(Cl)cc1Cl was read as Mtb BioA inh inactive, FadD28 binding inactive, UGM FP inh inactive, Rv3671c inh inactive, RecA intein inh 45 and GFP chromo cs 27.
O=S(=O)(N[C@@H]1CC[C@@H](CCNS(=O)(=O)c2ccccc2Cl)O[C@@H]1CO)c1ccccc1 was read as Mtb BioA inh inactive and TcdB inh inactive.
For C[C@@H]1CN([C@@H](C)CO)C(=O)c2cc(NC(=O)Nc3ccc(F)cc3)ccc2O[C@H]1CN(C)S(=O)(=O)c1ccccc1 the results were Mtb BioA inh inactive and TcdB inh inactive.
O=[N+]([O-])c1ccc(/C=N/Nc2nc(-c3ccccc3)c3cc(Br)ccc3n2)o1 was read as Mtb BioA inh inactive, FadD28 binding inactive, UGM FP inh inactive, Rv3671c inh inactive and RecA intein inh inactive.
For C[C@@H]1CCCCO[C@H](CN(C)C(=O)Cc2ccccc2)[C@@H](C)CN([C@@H](C)CO)C(=O)c2cc(NC(=O)Nc3ccc4c(c3)OCO4)ccc2O1 the results were Mtb BioA inh inactive and TcdB inh inactive.
For C[C@H](CO)N1C[C@H](C)[C@H](CN(C)S(=O)(=O)c2cn(C)cn2)OCCCC[C@H](C)Oc2ccc(NC(=O)Nc3ccc(F)cc3)cc2C1=O the results were Mtb BioA inh inactive and TcdB inh inactive.
O=C(O)c1ccc(NC2=C/C(=N/S(=O)(=O)c3ccccc3)c3ccccc3C2=O)cc1 was read as FadD28 binding inactive and TcdB inh inactive.

Source: PubChem (several laboratories)
